# Source: PubChem BioAssay (EPA / NIEHS)
# Activity calls are given as the source filed them. How the source made its calls: active means hit-call score of the fitted dose curve at least 0.9, where 1 is the maximum; inactive means score below 0.9.
# How the values were obtained:
# Details in all cases: mRNA level, 48 h; actives raise or lower the signal
# [1] = read-out: Glutathione S-Transferase (GSTA2), GSTA2 (gene 2939); assay: LTEA_HepaRG_GSTA2: Life Technologies and Expression Analysis (LTEA) Assay for Glutathione S-Transferase (GSTA2) using HepaRG (AID 2283497)
# In short: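 HepaRG, 48 h dosing, 8-pt half-log CRC from 100 uM, 0.5% DMSO vehicle, n=2; RNA → Fluidigm TaqMan qRT-PCR; GSTA2 vs ACTB/GAPDH/POLR2A; gain/loss fit vs DMSO.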
# [2] = read-out: Glutamate-cysteine ligase catalytic (GCLC), GCLC (gene 2729); assay: LTEA_HepaRG_GCLC: Life Technologies and Expression Analysis (LTEA) Assay for Glutamate-cysteine ligase catalytic (GCLC) using HepaRG (AID 2283498)
# In short: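 Read-out is GCLC transcript level by Fluidigm-based TaqMan qRT-PCR, normalized to three housekeeping genes and fitted in both directions relative to 0.5% DMSO. Human HepaRG cells received chemicals for 48 h, up to 100 uM.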
# [3] = read-out: growth arrest and DNA damage 45 (GADD45G), GADD45G (gene 10912); assay: LTEA_HepaRG_GADD45G: Life Technologies and Expression Analysis (LTEA) Assay for growth arrest and DNA damage 45 (GADD45G) using HepaRG (AID 2283499)
# In short: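 GADD45G transcript level by qRT-PCR (housekeeping-normalized: ACTB, GAPDH, POLR2A) after 48 h chemical treatment of a single HepaRG lot in serum-free induction medium; eight-point half-log series up to 100 uM in 0.5% DMSO, duplicates, up- or down-regulation scored.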
# [4] = read-out: Glutamate-cysteine ligase regulatory (GCLM), GCLM (gene 2730); assay: LTEA_HepaRG_GCLM: Life Technologies and Expression Analysis (LTEA) Assay for Glutamate-cysteine ligase regulatory (GCLM) using HepaRG (AID 2283500)
# In short: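 Human liver HepaRG cultures receive test chemicals for 48 hours at up to 100 uM in 0.5% DMSO. GCLM expression is measured by qRT-PCR and analysed for increases or decreases against vehicle.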
# [5] = read-out: Glutathione S-transferase M3 (GSTM3), GSTM3 (gene 2947); assay: LTEA_HepaRG_GSTM3: Life Technologies and Expression Analysis (LTEA) Assay for Glutathione S-transferase M3 (GSTM3) using HepaRG (AID 2283501)
# In short: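 GSTM3 transcript levels came from Fluidigm TaqMan qRT-PCR normalized to three housekeeping genes, fitted in both directions against DMSO. HepaRG cultures received chemicals for 48 h in serum-free induction medium (0.5% DMSO), 8 half-log concentrations up to 100 uM, duplicate.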
# [6] = read-out: Heat shock 70 kDa protein 1 (HSPA1A), gene 3303; assay: LTEA_HepaRG_HSPA1A: Life Technologies and Expression Analysis (LTEA) Assay for Heat shock 70 kDa protein 1 (HSPA1A) using HepaRG (AID 2283502)
# In short: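 HSPA1A induction in human HepaRG liver cells is measured after 48 h of chemical treatment (100 uM maximum, 0.5% DMSO vehicle). Expression comes from qRT-PCR normalized to endogenous controls.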
# [7] = read-out: 3-Hydroxy-3-Methylglutaryl-CoA Synthase 2 (HMGCS2), HMGCS2 (gene 3158); assay: LTEA_HepaRG_HMGCS2: Life Technologies and Expression Analysis (LTEA) Assay for 3-Hydroxy-3-Methylglutaryl-CoA Synthase 2 (HMGCS2) using HepaRG (AID 2283504)
# In short: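 Readout is HMGCS2 transcript by qRT-PCR, housekeeping-normalised (ACTB/GAPDH/POLR2A) and fitted bidirectionally against 0.5% DMSO. Differentiated HepaRG cells received chemicals 48 h, duplicate wells, eight half-log concentrations topping at 100 uM.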
# HGF (gene 3082) = assay: LTEA_HepaRG_HGF: Life Technologies and Expression Analysis (LTEA) Assay for Hepatocyte Growth Facto (HGF) using HepaRG (AID 2283505)
# In short: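 HGF transcript was quantified by TaqMan qRT-PCR against three housekeeping genes after 48 h treatment of HepaRG cells. Exposure ran in duplicate over eight half-log steps topping at 100 uM in 0.5% DMSO vehicle.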
# [8] = read-out: Insulin Like Growth Factor 1 (IGF1), IGF1 (gene 3479); assay: LTEA_HepaRG_IGF1: Life Technologies and Expression Analysis (LTEA) Assay for Insulin Like Growth Factor 1 (IGF1) using HepaRG (AID 2283506)
# In short: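 Using human HepaRG liver cells, IGF1 transcript induction or suppression is measured 48 h after dosing across eight concentrations capped at 100 uM. Values derive from bidirectional concentration-response fitting with DMSO as baseline.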
# [9] = read-out: Intercellular Adhesion Molecule 1 (ICAM1), ICAM1 (gene 3383); assay: LTEA_HepaRG_ICAM1: Life Technologies and Expression Analysis (LTEA) Assay for Intercellular Adhesion Molecule 1 (ICAM1) using HepaRG (AID 2283507)
# In short: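 ICAM1 transcript levels measured by qRT-PCR, normalized to three housekeeping genes (ACTB, GAPDH, POLR2A), after 48 h chemical exposure of HepaRG cells. Duplicate eight-point half-log series from 100 uM in 0.5% DMSO; gain or loss fitted against vehicle.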
# [10] = read-out: Insulin-like growth factor-binding protein 1 (IGFBP1), IGFBP1 (gene 3484); assay: LTEA_HepaRG_IGFBP1: Life Technologies and Expression Analysis (LTEA) Assay for Insulin-like growth factor-binding protein 1 (IGFBP1) using HepaRG (AID 2283508)
# In short: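 Read-out is qRT-PCR transcript level normalized to three housekeeping genes, fitted in both directions against 0.5% DMSO. Differentiated HepaRG cells received eight half-log concentrations (top 100 uM) in duplicate for 48 h in serum-free induction medium.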
# [11] = read-out: Interleukin 6 (IL6), IL6 (gene 3569); assay: LTEA_HepaRG_IL6: Life Technologies and Expression Analysis (LTEA) Assay for Interleukin 6 (IL6) using HepaRG (AID 2283509)
# In short: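 HepaRG, ~100,000 cells/well, 48 h pre-culture; serum-free induction medium; cmpd 8-pt half-log from 100 uM, 0.5% DMSO, duplicate, 48 h. Lysis in RLT, TaqMan qRT-PCR; gain or loss vs DMSO.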
# [12] = read-out: Interleukin 6 Receptor (IL6R), IL6R (gene 3570); assay: LTEA_HepaRG_IL6R: Life Technologies and Expression Analysis (LTEA) Assay for Interleukin 6 Receptor (IL6R) using HepaRG (AID 2283510);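 on AC50: differentiated human HepaRG liver cells in serum-free induction medium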
# In short: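 Concentration-response in human liver HepaRG cells: eight concentrations from 100 uM downward by half-logs, 48 h exposure, 0.5% DMSO vehicle. IL6R mRNA change measured by qRT-PCR and fitted in both directions relative to vehicle.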
# [13] = read-out: Potassium channel subfamily K member 1 (KCNK1), KCNK1 (gene 3775); assay: LTEA_HepaRG_KCNK1: Life Technologies and Expression Analysis (LTEA) Assay for Potassium channel subfamily K member 1 (KCNK1) using HepaRG (AID 2283511)
# In short: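 Gain or loss of KCNK1 mRNA is the read-out, quantified by qRT-PCR against three housekeeping genes after 48 h chemical treatment of human HepaRG liver cells. Concentrations ran from 100 uM downward in half-log steps, vehicle 0.5% DMSO.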
# [14] = read-out: Keratin 19 (KRT19), KRT19 (gene 3880); assay: LTEA_HepaRG_KRT19: Life Technologies and Expression Analysis (LTEA) Assay for Keratin 19 (KRT19) using HepaRG (AID 2283512)
# In short: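 KRT19 transcript measured by TaqMan qRT-PCR, referenced to three housekeeping genes, after HepaRG cells received test chemicals for 48 h. Eight half-log concentrations, top 100 uM, 0.5% DMSO vehicle; increases and decreases both fitted.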
# [15] = read-out: Lipase C (LIPC), LIPC (gene 3990); assay: LTEA_HepaRG_LIPC: Life Technologies and Expression Analysis (LTEA) Assay for Lipase C (LIPC) using HepaRG (AID 2283514)
# In short: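 Read-out is LIPC transcript level by TaqMan qRT-PCR, normalized to three housekeeping genes, after 48 h chemical treatment of human HepaRG liver cells. Curves span eight concentrations topping at 100 uM; activity in either direction scored relative to 0.5% DMSO.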
# [16] = read-out: Lipoprotein lipase (LPL), LPL (gene 4023); assay: LTEA_HepaRG_LPL: Life Technologies and Expression Analysis (LTEA) Assay for Lipoprotein lipase (LPL) using HepaRG (AID 2283515)
# In short: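 Read-out is LPL transcript level by qRT-PCR, normalized to three housekeeping genes and fitted bidirectionally against the DMSO control. Human HepaRG cells received chemicals for 48 h at up to 100 uM.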
# [17] = read-out: MicroRNA 122 (MIR122), gene 406906; assay: LTEA_HepaRG_MIR122: Life Technologies and Expression Analysis (LTEA) Assay for MicroRNA 122 (MIR122) using HepaRG (AID 2283516); further: the transcript read is the microRNA miR-122
# In short: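 HepaRG, 48 h exposure, 8-pt half-log from 100 uM, 0.5% DMSO; TaqMan qRT-PCR; bidirectional fit vs DMSO.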
# [18] = read-out: Cytochrome P450 7A1 (Homo sapiens) (UniProt P22680); assay: LTEA_HepaRG_CYP7A1: Life Technologies and Expression Analysis (LTEA) Assay for Cytochrome P450 7A1 (CYP7A1) using HepaRG (AID 2283496)
# In short: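 Gene expression endpoint in human HepaRG liver cells treated for 48 h with test chemicals (up to 100 uM, 0.5% DMSO). Values come from bidirectional concentration-response fitting versus DMSO.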
# [19] = read-out: Hypoxia-inducible factor 1-alpha (Homo sapiens) (UniProt Q16665); assay: LTEA_HepaRG_HIF1A: Life Technologies and Expression Analysis (LTEA) Assay for Hypoxia-inducible factor 1 (HIF1A) Trancription factor using HepaRG (AID 2283503)
# In short: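 HepaRG, 48 h exposure, 8-pt half-log series from 100 uM, 0.5% DMSO vehicle, duplicates. Readout: HIF1A transcript by qRT-PCR (Fluidigm array), housekeeping-normalised. Bidirectional curve fit vs DMSO baseline.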
# Chain of Hypoxia-inducible factor 1-alpha (Homo sapiens) (Q16665 whole entry, looked up): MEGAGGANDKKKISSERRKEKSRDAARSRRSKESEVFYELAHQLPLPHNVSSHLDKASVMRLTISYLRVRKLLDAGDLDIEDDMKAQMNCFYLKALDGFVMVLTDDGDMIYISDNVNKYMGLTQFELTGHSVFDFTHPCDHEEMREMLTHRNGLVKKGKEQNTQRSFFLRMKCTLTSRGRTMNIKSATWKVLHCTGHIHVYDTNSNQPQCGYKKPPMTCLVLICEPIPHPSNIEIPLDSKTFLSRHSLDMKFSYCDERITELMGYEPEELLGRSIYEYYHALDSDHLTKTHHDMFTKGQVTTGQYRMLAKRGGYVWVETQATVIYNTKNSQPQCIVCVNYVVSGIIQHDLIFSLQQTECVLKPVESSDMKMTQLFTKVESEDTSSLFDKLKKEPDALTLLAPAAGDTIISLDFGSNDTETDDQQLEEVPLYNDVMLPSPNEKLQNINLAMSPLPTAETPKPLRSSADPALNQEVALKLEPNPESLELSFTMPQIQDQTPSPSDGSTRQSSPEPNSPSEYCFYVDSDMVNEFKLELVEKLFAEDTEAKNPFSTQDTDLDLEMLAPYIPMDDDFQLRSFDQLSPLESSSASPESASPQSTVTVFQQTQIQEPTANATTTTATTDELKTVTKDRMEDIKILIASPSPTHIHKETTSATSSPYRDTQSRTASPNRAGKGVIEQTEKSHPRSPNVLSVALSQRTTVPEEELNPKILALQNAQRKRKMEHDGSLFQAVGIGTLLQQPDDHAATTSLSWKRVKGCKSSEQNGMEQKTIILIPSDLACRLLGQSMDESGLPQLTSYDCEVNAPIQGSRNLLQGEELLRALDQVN
compound,measurement,setting,value
CN(C)CCOC(c1ccccc1)c1ccccc1,outcome,[1],inactive
same,outcome,[2],inactive
same,outcome,[3],inactive
same,outcome,[4],inactive
same,outcome,[5],inactive
same,outcome,[6],inactive
same,outcome,[7],inactive
same,outcome,HGF (gene 3082),inactive
same,outcome,[8],inactive
same,outcome,[9],inactive
same,outcome,[10],inactive
same,outcome,[11],inactive
same,outcome,[12],inactive
same,outcome,[13],inactive
same,outcome,[14],inactive
same,outcome,[15],inactive
same,AC50,[16],50 µM (active)
same,outcome,[17],inactive
CC(=O)Nc1ccc(O)cc1,outcome,[18],inactive
same,outcome,[1],inactive
same,outcome,[2],inactive
same,outcome,[3],inactive
same,outcome,[4],inactive
same,outcome,[5],inactive
same,outcome,[6],inactive
same,outcome,[7],inactive
same,outcome,[8],inactive
same,outcome,[9],inactive
same,outcome,[10],inactive
same,outcome,[11],inactive
same,outcome,[12],inactive
same,outcome,[13],inactive
same,outcome,[14],inactive
same,outcome,[15],inactive
same,outcome,[16],inactive
same,outcome,[17],inactive
N=C(N)c1ccc(OCCCCCOc2ccc(C(=N)N)cc2)cc1,AC50,[18],6.66 µM (active)
same,AC50,[1],7.03 µM (active)
same,AC50,[2],27.9 µM (active)
same,AC50,[3],4.37 µM (active)
same,outcome,[4],inactive
same,AC50,[5],5.05 µM (active)
same,AC50,[6],26.5 µM (active)
same,AC50,[19],4.28 µM (active)
same,AC50,[7],7.77 µM (active)
same,AC50,HGF (gene 3082),13.8 µM (active)
same,AC50,[8],11.1 µM (active)
same,AC50,[9],10.9 µM (active)
same,AC50,[10],3.52 µM (active)
same,AC50,[11],9.85 µM (active)
same,AC50,[12],29.3 µM (active)
same,outcome,[13],inactive
same,AC50,[14],31 µM (active)
same,AC50,[15],3.64 µM (active)
same,AC50,[16],68.9 µM (active)
same,AC50,[17],3.63 µM (active)
CCCCCCCCCCCCCCC,outcome,[18],inactive
same,outcome,[1],inactive
same,outcome,[2],inactive
same,outcome,[3],inactive
same,outcome,[4],inactive
same,outcome,[5],inactive
same,outcome,[6],inactive
same,outcome,[19],inactive
same,outcome,[7],inactive
same,outcome,HGF (gene 3082),inactive
same,outcome,[8],inactive
same,outcome,[9],inactive
same,outcome,[10],inactive
same,outcome,[11],inactive
same,outcome,[12],inactive
same,outcome,[13],inactive
same,outcome,[14],inactive
same,outcome,[15],inactive
same,outcome,[16],inactive
same,outcome,[17],inactive
